30 molecules from PubChem BioAssay AID488975 (Johns Hopkins Ion Channel Center, 2010) can be followed below.

The campaign covered roughly 310,000 compounds. About 2,600 (0.84%) were called active.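 The calls were made as follows: active = B-score over 3 SD under the library average, and starting fluorescence ratio not unusually high; inactive = the rest.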 For the sample, actives were picked, then their nearest neighbours and some compounds at random.

The target in the assay is High affinity choline transporter 1 (Homo sapiens) (UniProt Q9GZV3). Description: inhibitors of human choline transporter CHT (AID 488975).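 As to B-score: choline stimulus applied at its EC90 after an EC20 pre-addition; B-score computed on integrated fluorescence ratio after choline addition.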 To be noted: CHT-expressing cells, membrane potential dye, choline response, at 10 µM; hits give low values.
Sequence of High affinity choline transporter 1 (Homo sapiens) (Q9GZV3 whole entry, looked up): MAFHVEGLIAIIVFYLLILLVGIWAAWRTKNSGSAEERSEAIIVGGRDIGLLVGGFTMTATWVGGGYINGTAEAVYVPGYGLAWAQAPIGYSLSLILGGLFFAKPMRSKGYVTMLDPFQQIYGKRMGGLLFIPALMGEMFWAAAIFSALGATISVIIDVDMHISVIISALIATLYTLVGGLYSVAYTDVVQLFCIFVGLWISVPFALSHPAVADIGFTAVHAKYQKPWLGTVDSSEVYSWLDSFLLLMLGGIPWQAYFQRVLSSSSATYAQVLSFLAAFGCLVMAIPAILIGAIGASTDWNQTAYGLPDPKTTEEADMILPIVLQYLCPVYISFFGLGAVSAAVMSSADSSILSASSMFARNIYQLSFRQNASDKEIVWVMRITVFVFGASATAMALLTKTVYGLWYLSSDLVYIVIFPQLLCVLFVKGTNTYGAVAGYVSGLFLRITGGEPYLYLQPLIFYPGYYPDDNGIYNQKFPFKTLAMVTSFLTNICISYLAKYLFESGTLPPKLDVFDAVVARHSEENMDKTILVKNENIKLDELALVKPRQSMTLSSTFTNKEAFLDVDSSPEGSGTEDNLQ
For the molecule `Cc1cc(C)c(S(=O)(=O)NCC(c2ccc3c(c2)OCO3)N2CCOCC2)c(C)c1` (stereo not given), the B-score entry is “inactive”.

For the molecule `COc1cc(C(=O)N2CCN(C/C=C/c3ccccc3)CC2)cc(OC)c1C`, the B-score result is “inactive”.

Regarding `COc1ccc(C(=O)Nc2ccc(S(=O)(=O)Nc3onc(C)c3C)cc2)cc1OC`, the B-score result was “inactive”.

As to `COc1ccc2sc(N(CCCN(C)C)C(=O)c3ccc(S(=O)(=O)N(C)C4CCCCC4)cc3)nc2c1`, the B-score result is “inactive”.

Take `CCc1ccccc1N1CN(Cc2ccco2)CNC1=S`: the B-score is -5.54 (active).

For `CCCCCn1c(=O)[nH]c2cc(C(=O)NCCCN3CCCCC3C)ccc2c1=O` (stereo not given), the B-score is -6.4 (active).

Consider `CCOC(=O)C1C(c2ccc(Cl)cc2)NC(=S)NC1(O)C(F)(F)F` (stereo not given), for which the B-score entry is “inactive”.

`O=C(Nc1ccn(Cc2ccccc2)n1)c1n[nH]c([N+](=O)[O-])c1Cl`: the B-score was -5.17 (active).

As to `COc1ccc(Cl)cc1CSc1ncn[nH]1`, the B-score result is “inactive”.

`C#CCOCCOCCOCCNc1nc(N2CCN(C(=O)Cn3cc(CCCCN)nn3)CC2)nc(N2CCN(C(=O)[C@H](CCCCN)n3cc(CCC(=O)O)nn3)CC2)n1`: the B-score entry was “inactive”.

Regarding `COc1ccc(N2C(=O)C(CC(=O)Nc3ccc(F)cc3)N(CCc3cccs3)C2=O)cc1` (stereo not given), the B-score result is “inactive”.

`Cn1c(=N)n(CC(O)c2ccccc2)c2ccccc21` (stereo not given): the B-score entry is “inactive”.

As to `O=C1/C(=C/c2ccc(F)cc2)SC(=S)N1NS(=O)(=O)c1ccccc1`, the B-score was -6.62 (active).

Regarding `CC(C)CN(C(=O)COC(=O)c1ccc(Cl)c(N)c1)c1c(N)n(Cc2ccccc2)c(=O)[nH]c1=O`, the B-score result is “inactive”.

With `COc1cc(/C=N/NC(=O)c2cc(-c3ccccc3C)nc3ccccc23)cc(OC)c1O`, the B-score result is “inactive”.

With `O=C(Cn1nc(C(F)(F)F)c2c1CCC2)NCc1ccc(F)cc1`, the B-score was -6.14 (active).

For `CCc1ccc(C(=O)NNC(=O)C2CCN(c3ncnc4sc(C)c(C)c34)CC2)cc1`, the B-score result was “inactive”.

As to `CC(NC(=O)c1ccccc1F)c1cccc2ccccc12` (stereo not given), the B-score entry is “inactive”.

For `CCOCCn1[nH]c2ccccc2c1=O`, the B-score result is “inactive”.

On to `Cc1cc(NS(=O)(=O)c2ccc(NC(=O)C(C)Oc3cccc(C)c3C)cc2)nc(C)n1` (stereo not given), for which the B-score is -9.11 (active).

On to `Cc1ccc(S(=O)(=O)NCCC(=O)OCC(=O)N(C)c2ccccc2)cc1`, for which the B-score result is “inactive”.

Regarding `COc1ccc(NC(=O)CN(C)C(=O)c2cc(-c3ccc(C)o3)nc3ccccc23)cc1`, the B-score result was “inactive”.

Turning to `COCc1c(C(=O)N/N=C\c2cccnc2)nnn1-c1nonc1N`, the B-score result is “inactive”.

In the case of `CCCCN(C(=O)CSCC(=O)Nc1ccc(OC)cc1)c1c(N)n(CCC)c(=O)[nH]c1=O`, the B-score entry was “inactive”.

For `COc1ccc(OC)c(NC(=O)c2cccc(S(=O)(=O)N3CCN(C(C)=O)CC3)c2)c1`, the B-score result is “inactive”.

For the molecule `NC(=O)c1ccc(CN2CCC(Cc3ccccc3)CC2)cc1`, the B-score entry was “inactive”.

Take `Cc1ccn2c(=O)c(NC(=O)c3cccc4ccccc34)c(C)nc2c1`: the B-score entry was “inactive”.

Take `CCc1noc(C)c1C(=O)Oc1ccc(N(C)S(=O)(=O)c2ccc(C)c(C)c2)cc1`: the B-score entry was “inactive”.

`CCN(CC)c1ccc(S(=O)(=O)N2CCCCC2)cc1NC(=O)C1=COCCO1`: the B-score result is “inactive”.

For `Cc1ccc(Cn2ccc(NC(=O)c3cc(C(C)C)on3)n2)cc1`, the B-score entry was “inactive”.
